Laboratory results: PubChem BioAssay AID1508600 (Functional Genomics Laboratory (NCATS/FGL), 2020)
Screen size: about 53,000 sequences; about 3,700 (7%) were called active. Only a selection was taken, and actives are over-represented in it overall. Unmarked numbers belong to inactive results.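 How the source made its calls: active means gene knockdowns whose robust z-score for IL-1 alpha signal is at least 2 or at most -2, so actives lie on both sides; inactive means the rest.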

Assay: Components of the Cytosolic LPS Sensing Pathway: Gene Identification via Genome-wide siRNA Screen
Conditions: RAW264.7 macrophages, IL-1a HTRF, actives lie on both sides, screened at 100 nM (by protocol), cells primed 5 h with Pam3CSK4 first
Text: Non-canonical inflammasome activation by cytosolic LPS is a critical component of the host response to Gram-negative bacterial infection, however we lack a comprehensive understanding of the cellular processes that control this pathway. Here we describe a genome-wide siRNA screen to identify genes regulating the mouse macrophage IL-1 alpha response to cytosolic LPS.
RAW264.7 cells were maintained in complete DMEM media, comprising DMEM with 4.5 g/L glucose, 10% FBS (Gemini Bio-Products, West Sacramento, CA), 2 mM Glutamine (Lonza) and 20 mM HEPES (Lonza), hereafter complete DMEM.
The RNAi screen was conducted in 384-well format using the Ambion Silencer Mouse Genome siRNA Library (#4391425), which consists of three unique, nonoverlapping, nonpooled siRNAs for each of 17,000 gene targets. siRNA reagents ([…]) were stamped into 384-well white flat-bottom microplates (Corning, 3570) using a Velocity11 VPrep liquid handling system (Agilent) integrated into a BioCel robotic platform (Agilent) in columns 1-22, leaving columns 23-24 empty for negative (Ambion, Negative control #1) and positive (mouse Casp4) controls, respectively. The median value of each plate's negative control column was used to normalize sample wells, and the positive control was used to assess transfection efficiency and assay performance.
Lipofectamine RNAiMAX Transfection Reagent ([…]; Invitrogen) was added in […] serum-free, antibiotic-free media to plate wells using a Thermo Scientific Matrix WellMate and Microplate Stacker. Plates were incubated for 45 min at room temperature to allow for the sufficient formation of siRNA-lipid complexes. Cells were seeded at a density of 1x10^4 cells per well in 20 microL media containing 20% (vol/vol) FBS without antibiotics. The final concentration of siRNA in each well was 100 nM. Cells were cultured for 48h at 37 degrees C in 5% CO2 before addition of […] of TLR ligand Pam3CSK4 for 5 hours. The medium was then removed, replaced with […] growth media and cell were transfected with […] of LipidA and TransIT-TKO (Mirus) for 24 hour. At the end of the LipidA treatment, […] of supernatant was transferred to a 384 Greiner Bio-one non-binding low volume plate and […] of IL-1a HTRF reagent (Cisbio, 62MIL1APEH) was added and incubated at room temperature overnight. The plates were read on an EnVision plate reader (PerkinElmer). Cell viability was measured by adding 20ul Cell Titer Glo to the original plate and running a luminescence read on the EnVision. The quantified IL-1a signal for each siRNA gene-targeted well was divided by the median of the negative control wells and multiplied by 100 to achieve a negative control normalized value for each well/siRNA. This normalized value was then used to generate a robust z-score by first taking the log of each value and then by subtracting the median and dividing by the […].

Sequence | z-score
GCAUAAAUUUCAAGAGCGCTT against Gigyf1 | -0.243
GGCCGCCAUUUUGGCAAGATT against Fbxo27 | 3.41 (active)
GGAGAUCUUCAAUAUGUUATT against Supt6 | -2.25 (active)
GGCAGUGGCUUGGAUAAAUTT against Amdhd2 | -0.609
GGUUGAAACUGCUCUCAAGTT against Prl2a1 | 1.77
GGAAUGUGAAGAAGAAAUUTT against Dnttip2 | 2.03 (active)
GAUUUUCCUCUACUGUCCUTT against U90926 | -0.532
GGGCUACACUUCUGUCUACTT against Nanos3 | -1.26
GCAGUGAGACUUUUAAUAGTT against Snx17 | 0.284
GGGAGACCUGCUACUAUUGTT against Gtf3c2 | 2.58 (active)
CCUAGAAAUGAUUGUUGUUTT against Ncapg2 | 1.98
CCGAAUCGUCCUAAACCAATT against Cyp11a1 | 0.284
GGGAAAGACCAUGUUUGUATT against Ttbk2 | 0.493
GGAUCAUGAGAAUAUCAUCTT against P4hb | 0.816
GCUACAGCUUCAAUUAAAUTT against Birc6 | 0.135
GGACCAGAAACCGUGAUAATT against Immp2l | 3.96 (active)
GUUACCUCUGUGUUGUACUTT against Olfr60 | -0.148
GGAAGGUGAUGAAUCAGCCTT against Wwtr1 | -2.74 (active)
GGUAAAUUACUCUGAUCAATT against Gpr61 | -0.593
GGAGUAUGAAUGCUAUGUCTT against Fsd2 | -3.24 (active)
CCUACAGCAACCAUAAGGATT against Plch2 | -1.6
GGUCCGGUCUCAGACUUCATT against Ift27 | 1.16
GGUCUUCAACAACAUUAUCTT against Hid1 | 1

Sequence | z-score
GGCAUCACAGAAGGUUUAUTT against Rock2 | 4.17 (active)
GGAAGCUGCACGGCAACUUTT against Btn2a2 | -0.132
GGAGCUAGCUGAGUUCAUGTT against Arhgap4 | 1.22
GCCAUGCUAAUCAAGACGGTT against Gtf2ird2 | -0.99
GUGAAGAAAGCACUGUUGATT against Olfr978 | 0.387
GCGUGAGGAUGUAGACUACTT against Mmp12 | 0.699
GGUAUGAGAUUACCUUCACTT against 1700037H04Rik | -1.16
GCAUUUAGAAGAAUCCGCCTT against Hao2 | 2.01 (active)
GCCAGCUACUCUCUUGAGATT against Olfr419 | -1.03
GCUCUAUUUGACCACCUCATT against Gdpd1 | -0.898
GGAGAUCAGCUGUCUAAUGTT against Tmem237 | -0.207
CCAAGUUCAUUCUUUUUGCTT against Cobll1 | 1.2
GGCGAUGUGAAAAUCUUAATT against Xpnpep2 | 3.65 (active)
GGUGGUCUGAGAAAUACUCTT against Czib | 2.06 (active)
GGAGAGGAUGCAUGUAAAATT against Fbxl22 | -1.19
GGUUAACUCCUUUUCUAGATT against Ints13 | -0.52
GGCUAUGGCUUUUGUAUGUTT against Arpin | -0.0747
GCAGGAGGUUUAUACAGCCTT against Spata5 | -0.969
CGGAAGAUGUUAAAACUAUTT against Slc44a3 | -1.33
GGAAAUCGAGAGAAAUUCATT against Tead2 | 2.07 (active)
GCUUUCAGCUAUUGGACCCTT against Kl | 0.0919
GCUUUGGCUCAAAGCACGUTT against Mcm3 | 1.93
GCGUGCUGGUUUUCUGAUUTT against Sbno2 | 0.333

Sequence | z-score
GGCAUCUGUUACCCAGAAUTT against Zfp384 | -1.92
GGAGCUGAGGAAAAAGAUUTT against Uhrf1 | -0.993
CCUUAGGACAAGUAUUCUGTT against Cbx6 | 0.47
GGUGUUUACUUCCUCAGAATT against Slc9b2 | -0.373
GCAAGCCAACUGACCAUCATT against Nudt2 | 0.486
GGUGAUUCAGAUAAAAGAGTT against Mbtps1 | 0.265
GGGUUGAUCCCUUUGAUUCTT against Pld4 | -0.268
GGAUUUUGAAGACAUCUGUTT against Tubgcp4 | 0.396
GGAUGGCUACCGAAAAAAUTT against Eif3c | 0.967
GGAGGAUGAUGAGGAGGAUTT against Ppp1r1b | 2.35 (active)
GGAGUUAAUUGCCCGCAACTT against Rab19 | 0.588
CCCUAUUUGUCAACGAUUATT against Lrrc24 | -0.662
GGUUUCCUUUGUCUGUUUUTT against 9530091C08Rik | -0.509
GGAAGAAAACGCAACUAUATT against Atp1b3 | 0.246
CCUCCCUAAUGGUCCAUUATT against Cyp2j13 | -0.517
GCGAUGAUGUGCUUAUGUCTT against Zfp341 | 0.735
GGUAGAGAUCAUCAAUGCATT against Ggt5 | 0.0858
GGUCAGCGAACCACGAUAATT against Olfr314 | -0.792
CCCAUUGAACAGGAUGUUATT against Coq9 | -0.292
GGACCUGAACGAUCUCGUUTT against Cyp4a12a | 1.65
CCAAGUUCGUGACAAACAUTT against Trpv1 | -0.0275
GGUCUUUUCUACAUGUGGATT against Olfr389 | 0.268
GCUCUGAUGGUCUACUGCUTT against Rgs3 | -0.347
